Screens as filed in PubChem.
BAZ2B block = inhibitors of human BAZ2B bromodomain | Q9UIF8 | AlphaScreen BAZ2B-H3K14Ac peptide displacement | Potency, µM (doses to about 114 µM), without a hit: at the highest dose activity change, negative = inhibition, hits mostly inhibitors | actives 4.4% (n = 360,000) | AID 504333; further: potency means the concentration at half of the fitted maximal effect; on the % scale 0 is the no-effect control and ±100 the full control effect; nearly all actives have a fitted effect of over 60% in size
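In this displacement format the biotinylated H3(5-23) peptide acetylated at Lys14 serves as ligand at 50 nM, with BAZ2B at 50 nM in PBS pH 7.4 containing 0.01% Tween-20. Donor and acceptor beads are 10 ug/mL final.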
PI5P4K alpha inh = inhibitors of human PI5P4K alpha. PI5P4Kalpha enzyme, ADP-Glo luminescence, 60 min; active compounds read low. actives 1.2% (n = 330,000). max response, %. AID 652105. P48426; active means max response of -50% or lower; inconclusive means between -30% and -50%; inactive means -30% or higher; further: value at the top dose of about 77 µM; on the % scale 0 is the no-effect control and ±100 the full control effect
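Reactions run in 0.038 M HEPES pH 7.4, 0.28 mM EGTA, 0.1% CHAPS and 5% DMSO, with PI5P4Kalpha, substrate, compound and 5 microM ATP final, one hour at room temperature. Readout is ADP-Glo luminescence.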
JMJD2A Tudor inh = JMJD2A Tudor domain (human) inhibition. O75164. AlphaScreen JMJD2A-Tudor / H3K4me3 peptide binding. Potency, µM (series often up to 114 µM), inactives show at the top dose activity change, negative = inhibition, most hits filed as inhibitors. actives 4.4% (n = 390,000); further: potency means the concentration at half of the fitted maximal effect; on the % scale 0 is the no-effect control and ±100 the full control effect; nearly all actives have a fitted effect of over 50% in size
GCN5L2 inh = inhibitors of human GCN5L2 histone acetyltransferase; Potency, µM (titrated, usually from 58.9 µM), for inactives: at the highest dose activity change, negative = inhibition, hits mostly inhibitors; Q92830; actives 0.21% (n = 390,000); GCN5L2 HAT assay, ThioGlo1 CoA-SH fluorescence; further: potency means the concentration at half of the fitted maximal effect; on the % scale 0 is the no-effect control and ±100 the full control effect
Target sequence (Q92830 whole entry, looked up): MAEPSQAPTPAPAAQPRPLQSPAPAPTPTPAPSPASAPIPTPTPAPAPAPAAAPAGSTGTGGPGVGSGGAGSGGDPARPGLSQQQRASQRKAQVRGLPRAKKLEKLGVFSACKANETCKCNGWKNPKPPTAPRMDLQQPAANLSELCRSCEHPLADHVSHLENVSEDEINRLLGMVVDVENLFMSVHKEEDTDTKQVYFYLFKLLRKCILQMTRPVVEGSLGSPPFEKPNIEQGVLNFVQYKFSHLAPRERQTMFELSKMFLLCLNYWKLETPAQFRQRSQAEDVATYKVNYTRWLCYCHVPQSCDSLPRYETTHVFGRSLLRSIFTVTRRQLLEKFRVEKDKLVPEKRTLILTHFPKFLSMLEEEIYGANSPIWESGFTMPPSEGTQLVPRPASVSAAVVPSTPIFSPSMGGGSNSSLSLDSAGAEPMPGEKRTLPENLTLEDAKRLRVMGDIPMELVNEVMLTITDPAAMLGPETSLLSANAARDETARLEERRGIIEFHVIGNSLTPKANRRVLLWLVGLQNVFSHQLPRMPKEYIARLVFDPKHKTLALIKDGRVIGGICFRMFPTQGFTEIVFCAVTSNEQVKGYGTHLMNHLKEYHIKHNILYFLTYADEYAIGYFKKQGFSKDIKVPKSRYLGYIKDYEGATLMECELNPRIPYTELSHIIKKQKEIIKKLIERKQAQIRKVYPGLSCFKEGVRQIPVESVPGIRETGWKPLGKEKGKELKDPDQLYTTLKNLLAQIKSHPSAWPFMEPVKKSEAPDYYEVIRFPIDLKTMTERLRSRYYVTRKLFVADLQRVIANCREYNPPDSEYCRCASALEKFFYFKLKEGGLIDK
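Fluorescence readout, Ex340nm/Em540nm: ThioGlo1 (50uM final) reacts with free CoA thiol released as 20nM GCN5L2 acetylates H3(1-25) peptide (75uM) using acetyl-CoA (70uM). Compound and enzyme sat 15 min beforehand; 20 min room-temperature reaction.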
HP1b binding inh = blocks HP1-beta chromodomain binding to methylated histone tails | AlphaScreen HP1-beta / biotin-H3K9me3 peptide binding | Potency, µM (doses to about 114 µM), for the others: top-dose activity change, negative = inhibition, most hits filed as inhibitors | P83916 | actives 0.56% (n = 390,000) | AID 540317; further: potency means the concentration at half of the fitted maximal effect; nearly all actives have a fitted effect of over 70% in size
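Compound inhibition of the preformed complex between 50 nM HP1-beta and 50 nM biotinylated H3K9me3 peptide was read by AlphaScreen. Buffer was PBS pH 7.4 with 0.01% Tween-20. Incubations ran 30 min at room temperature, with 10 ug/mL donor/acceptor beads.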
PLK1 PBD block = blocks phosphopeptide binding to human PLK1 polo-box domain. actives 2.8% (n = 360,000). Potency, µM, without a hit: max response, negative = inhibition, most hits filed as inhibitors. P53350. Plk1 PBD binding of FITC phosphopeptide, fluorescence polarization. AID 720504; further: potency means the concentration at half of the fitted maximal effect; series mostly up to about 57 µM; on the % scale 0 is the no-effect control and ±100 the full control effect; nearly all actives have a fitted effect of over 65% in size
* marks the source's active call; other numbers are inactive results; ? = inconclusive; · = no result given; [ ] = remark or other dose. Shown are actives, neighbours in structure and some others; about 7% of the full set was active somewhere. Unless noted, the call rests on the fitted dose curve; in most records, active means well fitted curve in the direction sought with a large enough effect; inconclusive means small, poorly fitted or top-dose-only effect, or another doubt; inactive means no such curve, though single readings can be large; an effect the other way counts as inactive or inconclusive.

SMILES	BAZ2B block	PI5P4K alpha inh	JMJD2A Tudor inh	GCN5L2 inh	HP1b binding inh	PLK1 PBD block
Cc1[nH]n(C(N)=S)c(=O)c1N=Nc1ccc([N+](=O)[O-])cc1Cl	28µM*	-24	?	11%	?	-21%
O=C1N=c2ccccc2=C1c1sc(=S)n(-c2ccc(O)cc2)c1O	-36%	-2	-4%	-2%	7%	-10%
Oc1c(C=Nc2ccccc2)sc2ccccc12	-11%	-16	-30%	-17%	-6%	5%
COc1cc(CN2CCCC(CO)(Cc3cccc(Cl)c3)C2)cc(OC)c1O (configuration not stated)	-25%	-1	-24%	-2%	6%	-23%
O=[N+]([O-])c1ccc2[nH]nc(-c3ccccc3)c2c1	-8%	-6	12%	-8%	29%	6%
C=CCNC(=O)C(C)Sc1ccc(Cl)cc1 (configuration not stated)	10%	5	-20%[11.4 µM]	0%	-17%	30µM*
COc1ccc(C2C(C(C)=O)=C(O)C(=O)N2CCCn2ccnc2)cc1 (configuration not stated)	?	·	89µM*	-12%	14%	-6%
NNC(=S)NCc1ccco1	-35%	-22	89µM*	-5%	1%	?
Cc1cc(C)c(C(=O)c2cccs2)c(C)c1	·	0	33%	·	107%	0%
Cc1ccc(CNC(=O)CNS(=O)(=O)c2ccc(Br)s2)cc1	3%	6	3%	-6%	26%	3%
COc1ccc(C(C#N)=C2C=CC(=NO)C(C)=C2Cl)cc1	·	-14	8.9µM*	·	?	-25%
CCCN(CCC)S(=O)(=O)c1ccc(C(=O)NCc2ccc3c(c2)OCO3)cc1	7%	4	-12%	-3%	30%	-9%
CCOc1ccc(CN2C(=O)c3ccccc3C2=O)cc1C(=O)N1CCC(C(N)=O)CC1	-5%	4	-10%	-1%	20%	-9%
COc1cc(/C=C2/C(=O)N(c3ccc(C)c(C)c3)N=C2C)cc([N+](=O)[O-])c1O	40µM*	-11	45µM*	-4%	?	-23%
COc1ccc(O)c(N)c1	50µM*	·	·	-3%	·	·
CCOC(=O)N1CCN(C2CC(=O)N(c3ccc(F)cc3)C2=O)CC1 (configuration not stated)	12%	·	-12%	-1%	19%	-1%
Cn1nnnc1Sc1ncnc2scc(I)c12	·	·	79µM*	·	·	·
COc1cc(OC)c(NC(C)C(=O)N2CCCC2)cc1Cl (configuration not stated)	-23%	-2	-11%	0%	-3%	-10%
CCCCCn1cnc2c(=S)nc(N)[nH]c21	?	?	18µM*	-17%	?	?
CCOCCCn1c(=O)c2ccccc2n2c(=S)[nH]nc12	-24%	9	4µM*	-8%	-13%	5%
CC(=O)c1cc2c(=O)c3cc(C)ccc3oc2nc1C	-1%	-3	9%	2%	19%	-6%
O=C(N/N=C/c1cccc(O)c1)N/N=C/c1cccc(O)c1	-7%	-53*	-14%	?	5%	5%
Cc1ccc(C)c(OCCC(=O)OCC(=O)NNC(=O)c2ccccc2)c1	9%	-10	-15%	-7%	49%	-2%
O=c1cc(N2CCN(c3ccc(F)cc3)CC2)[nH]c(=O)n1-c1cccc(Br)c1	-2%	·	-36%	-4%	-2%[57 µM]	·
CC1CCC(N2CCN(S(C)(=O)=O)CC2)CC1 (configuration not stated)	32µM*	0	3.2µM*	-1%	45µM*	1%
Nc1ccc(C(=O)N/N=C/c2cn(Cc3ccc(F)cc3)c3ccccc23)cc1	?	-11	?	-37%	13%	-3%
